Results on 17 compounds are retold here after PubChem BioAssay (EPA / NIEHS).

Structures are written as SMILES. Several values for one entry are separate records, joined by “and”; a condition that tells them apart may be missing. Equal entries are not always repeated. Inconclusive results are not listed. Where a structure was tested more than once in an assay, its records may differ in their call. Activity calls are given as the source filed them. The calls were made as follows, unless noted: active = hit-call score of the fitted dose curve at least 0.9, where 1 is the maximum; inconclusive = response in the unintended direction; inactive = score below 0.9.

Assay [1] relates to zebrafish Peroxisome Proliferator-activated Receptor gamma (PPARg), gene 557037. Briefly: ATG_zfPPARg_XSP2: Attagene TRANS-FACTORIAL Multi-Species (XSP2) HepG2 Assay for zebrafish Peroxisome Proliferator-activated Receptor gamma (PPARg) (AID 2283833).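 Also: actives increase reporter signal over DMSO so AC50 reflects activation.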 The method, boiled down: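 HepG2 cells transiently transfected with multiplexed GAL4-UAS reporter units expressing chimeric NR-Gal4 receptors, dosed 24 h. Reporter mRNA quantified by RT-PCR, fluorescent labelling, HpaI digestion and capillary electrophoresis; gain of signal fitted against DMSO.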

Assay [2] concerns turtle Thyroid Hormone Receptor, alpha (TRa), gene 101949057. Put plainly: ATG_trTRa_XSP2: Attagene TRANS-FACTORIAL Multi-Species (XSP1) HepG2 Assay for turtle Thyroid Hormone Receptor, alpha (TRa) (AID 2283834).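 Also: hits raise reporter mRNA over the DMSO baseline so AC50 marks activators.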 The method, boiled down: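 HepG2 cells transiently transfected with GAL4-UAS reporter units for chimeric turtle TRa-Gal4; mRNA measured 24 h after dosing by RT-PCR and capillary electrophoresis fluorescence, gain of signal fitted against DMSO.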

A short description of assay [3]: ATG_M_61_XSP2: Attagene TRANS-FACTORIAL Multi-Species (XSP2) HepG2 Assay for M61 Transcription Factor (Internal Marker) (AID 2283835; active = hit-call score of the fitted dose curve at least 0.9, where 1 is the maximum; inactive = score below 0.9;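 also: active means a rise in signal above the DMSO baseline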). The method, boiled down: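 HepG2 cells transiently transfected with multiple GAL4-UAS reporter units; reporter mRNA measured 24 h after dosing by RT-PCR, fluorescent labelling and capillary electrophoresis. Medium contained 3 nM 6-alpha-fluorotestosterone and 1.5 nM norgestrel; internal marker, DMSO baseline.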

The nature of assay [4]: ATG_XTT_Cytotoxicity_XSP2: Cytotoxicity Assessment in the Attagene TRANS-FACTORIAL Multi-Species (XSP2) HepG2 Assay (AID 2283837). The method in brief:
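HepG2 cells, transiently transfected with multiple reporter constructs, exposed to chemical for 24 h. Cell number assessed with XTT fluorescence read-out; loss of signal fitted relative to DMSO.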

For assay [5], the target named is human Thyroid hormone Receptor alpha (TRa), THRA (gene 7067) (UniProt P10827). Put plainly: ATG_hTRa_XSP2: Attagene TRANS-FACTORIAL Multi-Species (XSP2) HepG2 Assay for human Thyroid hormone Receptor alpha (TRa) (AID 2283838). The method, boiled down: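 HepG2 cells transiently transfected with multiplexed GAL4-UAS reporter units and exogenous NR-GAL4 chimeras; 24 h chemical exposure with 3 nM 6-alpha-fluorotestosterone and 1.5 nM norgestrel present. Reporter mRNA measured by RT-PCR, FAM labelling, HpaI digestion, capillary electrophoresis; gain-of-signal versus DMSO.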

Assay [6] has as its target frog Thyroid hormone Receptor alpha (TRa), thra-a (gene 397942) (UniProt P15204). Put plainly: ATG_frTRa_XSP2: Attagene TRANS-FACTORIAL Multi-Species (XSP2) HepG2 Assay for frog Thyroid hormone Receptor alpha (TRa) (AID 2283839).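 As to AC50: AC50 reflects induction of frog TRa-driven reporter mRNA above DMSO baseline.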 The method, boiled down: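 HepG2 transiently transfected with multiplexed GAL4-UAS reporters driven by frog TRa-Gal4 chimeras; 24 h chemical exposure. Reporter mRNA quantified by RT-PCR, FAM labelling, HpaI digestion and capillary electrophoresis; gain of signal versus DMSO.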

In assay [7] the target is human Thyroid hormone Receptor beta (TRb), THRB (gene 7068) (UniProt P10828). Briefly: ATG_hTRb_XSP2: Attagene TRANS-FACTORIAL Multi-Species (XSP2) HepG2 Assay for human Thyroid hormone Receptor beta (TRb) (AID 2283840).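 Also: actives raise reporter mRNA so potency reflects agonist-like gain of signal.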 The method, boiled down: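 HepG2 transiently transfected with a multi-species panel including a human TRb–Gal4 chimera driving Gal4-UAS reporters; medium contained 3 nM 6-alpha-fluorotestosterone and 1.5 nM norgestrel. 24 h dosing; RT-PCR/capillary electrophoresis readout; positive-direction fit vs DMSO.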

The subject of assay [8] is Sodium/Iodide Symporter (NIS), SLC5A5 (gene 6528). Put plainly: CPHEA_Stoker_NIS_Inhibition_RAIU: CPHEA's Radioactive Iodide Uptake (RAIU) Assay for Sodium/Iodide Symporter (NIS) Inhibition, Stoker and Laws Labs (AID 2283841). The method, boiled down:
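Test chemicals, six concentrations from 0.001 to 100uM in 0.5% DMSO, were co-incubated with carrier-free 125I (final 329pM) on hNIS-HEK293T-EPA monolayers in pH 7.4 HEPES-buffered HBSS. Plates stood 2 hours at room temperature, then were washed cold and counted.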

Assay [9] in a line: CPHEA_Stoker_NIS_Cytotoxicity: Cytotoxicity Assessment for CPHEA's Radioactive Iodide Uptake (RAIU) Assay for Sodium/Iodide Symporter (NIS) Inhibition, Stoker and Laws Labs (AID 2283897).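 As to AC50: active means loss of ATP signal versus DMSO meaning cytotoxicity.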 The method in brief: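 Viability in hNIS-HEK293T-EPA cells is scored as a drop in luciferase-detected ATP following 2-hour room-temperature exposure (0.001–100uM; triplicate wells, three cell passages), with DMSO as negative control.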

Assay [10] can be described thus: CEETOX_H295R_11DCORT_noMTC: CeeTox H295R High-throughput Steroidogenesis Assay for 11-Deoxycortisol (11DCORT), maximum tolerated concentration (MTC) filtered results only (AID 2283911; active = hit-call score of the fitted dose curve at least 0.9, where 1 is the maximum; inactive = score below 0.9). As to conditions: actives raise or lower the signal. The method, boiled down: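 H295R cells were prestimulated 48 h with 10 uM forskolin, then exposed 48 h to chemical (0.1% DMSO final). 11-Deoxycortisol in the medium was measured by MTBE extraction and HPLC-MS/MS, with bidirectional fitting versus DMSO and no MTC filtering of concentrations.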

Assay [11] in a line: CEETOX_H295R_OHPREG_noMTC: CeeTox H295R High-throughput Steroidogenesis Assay for OH-Pregnenolone (OHPREG), maximum tolerated concentration (MTC) filtered results only (AID 2283912; active = hit-call score of the fitted dose curve at least 0.9, where 1 is the maximum; inactive = score below 0.9). The note with it: actives raise or lower the signal. The method in brief: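 H295R cells prestimulated 48 h with 10 uM forskolin, then exposed 48 h to compound (0.1% DMSO). 17alpha-hydroxypregnenolone in medium measured by MTBE extraction and HPLC-MS/MS; bidirectional fit vs DMSO, concentrations not MTT/MTC-filtered.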

The nature of assay [12]: CEETOX_H295R_OHPROG_noMTC: CeeTox H295R High-throughput Steroidogenesis Assay for OH-Progesterone (OHPROG), maximum tolerated concentration (MTC) filtered results only (AID 2283914; active = hit-call score of the fitted dose curve at least 0.9, where 1 is the maximum; inactive = score below 0.9). The note with it: actives raise or lower the signal. The method, boiled down:
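H295R cells prestimulated 48 h with 10 uM forskolin, then exposed 48 h to chemical (0.1% DMSO final). 17alpha-hydroxyprogesterone in medium quantified by HPLC-MS/MS after MTBE extraction; bidirectional fitting versus DMSO, concentrations not MTC-filtered.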

The nature of assay [13]: CEETOX_H295R_CORTISOL_noMTC: CeeTox H295R High-throughput Steroidogenesis Assay for Cortisol, maximum tolerated concentration (MTC) filtered results only (AID 2283916; active = hit-call score of the fitted dose curve at least 0.9, where 1 is the maximum; inactive = score below 0.9). As to conditions: actives raise or lower the signal. The method, boiled down: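 H295R human adrenal cells prestimulated 48 h with 10 uM forskolin, then exposed 48 h to chemical in 0.1% DMSO; cortisol in medium quantified by HPLC-MS/MS; bidirectional fit vs DMSO baseline, concentrations not MTT-filtered for MTC.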

Assay [14] is described as follows: CEETOX_H295R_CORTIC_noMTC: CeeTox H295R High-throughput Steroidogenesis Assay for Corticosterone (CORTIC), maximum tolerated concentration (MTC) filtered results only (AID 2283917; active = hit-call score of the fitted dose curve at least 0.9, where 1 is the maximum; inactive = score below 0.9). The note with it: actives raise or lower the signal. The method in brief:
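H295R adrenal cells pre-stimulated 48 h with 10 uM forskolin, then exposed 48 h to chemical in 0.1% DMSO; corticosterone in medium quantified by HPLC-MS/MS, fitted bidirectionally versus DMSO without MTT-based concentration filtering.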

Assay [15] can be described thus: CEETOX_H295R_DOC_noMTC: CeeTox H295R High-throughput Steroidogenesis Assay for DOC, maximum tolerated concentration (MTC) filtered results only (AID 2283918; active = hit-call score of the fitted dose curve at least 0.9, where 1 is the maximum; inactive = score below 0.9). The note with it: actives raise or lower the signal. The method in brief: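 H295R cells prestimulated 48 h with 10 uM forskolin, then exposed 48 h to chemical in 0.1% DMSO. 11-Deoxycorticosterone in medium measured by MTBE extraction and HPLC-MS/MS; bidirectional fit vs DMSO, no MTC filter.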

The nature of assay [16]: CEETOX_H295R_PROG_noMTC: CeeTox H295R High-throughput Steroidogenesis Assay for Progesterone (PROG), maximum tolerated concentration (MTC) filtered results only (AID 2283920; active = hit-call score of the fitted dose curve at least 0.9, where 1 is the maximum; inactive = score below 0.9). As to conditions: actives raise or lower the signal. The method in brief:
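H295R cells, prestimulated 48 h with 10 uM forskolin, exposed 48 h to chemical in 0.1% DMSO. Medium progesterone quantified by MTBE extraction and HPLC-MS/MS; bidirectional fit versus DMSO, concentrations not MTT-filtered.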

Chain of frog Thyroid hormone Receptor alpha (TRa), thra-a (gene 397942) (P15204 whole entry, looked up, the tested form may be a part): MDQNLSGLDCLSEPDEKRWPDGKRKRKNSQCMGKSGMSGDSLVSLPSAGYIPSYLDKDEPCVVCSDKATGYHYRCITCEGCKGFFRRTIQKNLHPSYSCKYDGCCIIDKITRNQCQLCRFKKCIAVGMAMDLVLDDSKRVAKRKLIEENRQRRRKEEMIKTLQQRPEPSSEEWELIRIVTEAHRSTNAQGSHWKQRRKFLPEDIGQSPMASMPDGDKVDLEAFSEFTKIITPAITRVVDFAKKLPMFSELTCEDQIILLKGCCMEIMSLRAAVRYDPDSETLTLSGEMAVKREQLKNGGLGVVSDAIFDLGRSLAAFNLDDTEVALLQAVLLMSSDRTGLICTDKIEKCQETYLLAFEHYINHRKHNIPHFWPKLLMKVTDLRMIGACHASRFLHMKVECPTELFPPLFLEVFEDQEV
Chain of human Thyroid hormone Receptor alpha (TRa), THRA (gene 7067) (P10827 whole entry, looked up, the tested form may be a part): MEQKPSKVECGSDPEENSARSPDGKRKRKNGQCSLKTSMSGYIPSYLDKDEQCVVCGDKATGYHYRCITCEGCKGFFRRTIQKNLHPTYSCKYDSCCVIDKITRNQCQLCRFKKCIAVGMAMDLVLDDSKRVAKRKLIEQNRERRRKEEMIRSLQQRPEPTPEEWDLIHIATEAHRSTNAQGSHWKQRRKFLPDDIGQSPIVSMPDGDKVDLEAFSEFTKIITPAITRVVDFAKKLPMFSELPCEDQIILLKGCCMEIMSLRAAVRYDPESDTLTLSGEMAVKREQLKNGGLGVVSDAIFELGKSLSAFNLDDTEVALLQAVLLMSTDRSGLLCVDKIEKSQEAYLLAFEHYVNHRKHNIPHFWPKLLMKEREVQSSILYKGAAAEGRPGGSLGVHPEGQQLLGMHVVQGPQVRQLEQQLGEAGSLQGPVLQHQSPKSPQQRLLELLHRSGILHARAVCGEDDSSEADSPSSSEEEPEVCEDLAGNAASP
Chain of human Thyroid hormone Receptor beta (TRb), THRB (gene 7068) (P10828 whole entry, looked up, the tested form may be a part): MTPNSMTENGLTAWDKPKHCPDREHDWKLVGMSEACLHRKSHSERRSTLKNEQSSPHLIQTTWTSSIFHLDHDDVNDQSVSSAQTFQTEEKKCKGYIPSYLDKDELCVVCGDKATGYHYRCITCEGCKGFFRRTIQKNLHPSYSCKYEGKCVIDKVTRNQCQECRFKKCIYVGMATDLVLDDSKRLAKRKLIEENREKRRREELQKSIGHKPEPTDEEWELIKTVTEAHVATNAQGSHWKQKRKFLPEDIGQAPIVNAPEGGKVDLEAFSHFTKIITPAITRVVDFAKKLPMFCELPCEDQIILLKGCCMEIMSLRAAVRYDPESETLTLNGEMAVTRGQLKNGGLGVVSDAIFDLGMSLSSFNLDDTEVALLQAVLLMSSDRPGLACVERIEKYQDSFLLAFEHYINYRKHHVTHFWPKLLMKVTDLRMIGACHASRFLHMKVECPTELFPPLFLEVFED

In the case of `CC(=O)C=C(C)C`, the compound was classed as inactive in [1], in [2], in assay [3], in assay [4], in assay [5] and in assay [6]. The result in assay [7] was inactive.

For `Cc1ccc2ccccc2c1C`, the result in assay [8] was inactive.

Consider `CC(C)c1cccc(C(C)C)c1O`, for which the outcome in assay [8] and in assay [9] was inactive.

`CC12CC1(C)C(=O)N(c1cc(Cl)cc(Cl)c1)C2=O` (centres undefined): the outcome in assay [1], in assay [2], in [3], in [5], in [6] and in assay [7] was inactive. In addition, the AC50 in [7] is 63.2 µM (active).

With `Oc1ccc(-c2ccccc2)cc1`, the compound was called inactive in assay [1], in assay [2], in [3], in [4], in assay [5] and in assay [6]. Further, the compound was classed as inactive in [7].

For `O=S(=O)(c1ccc(Cl)cc1)c1ccc(Cl)cc1`, the compound was called inactive in assay [1], in assay [2], in assay [3], in assay [4], in assay [5] and in assay [6]. Moreover, the result in assay [9] was inactive. Further, the AC50 in [7] was 19.8 µM (active); in assay [8], 9.92 µM (active).

Regarding `Clc1ccc(COC(Cn2ccnc2)c2ccc(Cl)cc2Cl)cc1` (centres undefined), the AC50 is 11.7 µM (active) in [8] and 72.6 µM (active) in [9].

Regarding `O=[N+]([O-])c1ccc(O)c([N+](=O)[O-])c1`, the result in assay [8] and in assay [9] was inactive.

Regarding `COP(=O)(OC)O/C(=C\Cl)c1cc(Cl)c(Cl)cc1Cl`, in [1], the AC50 was 47.3 µM (active). The call in assay [2], in assay [3], in [6], in [7], in assay [8] and in assay [9] was inactive.

As to `C[C@]12CCC(=O)C[C@@H]1CC[C@@H]1[C@@H]2CC[C@]2(C)[C@@H](O)CC[C@@H]12`, the compound was called inactive in assay [1], in assay [2], in assay [3], in [5] and in assay [6]. Further, the AC50 in assay [7] was 0.421 µM (active).

For `Oc1c(I)cc(I)cc1I`, the AC50 was 26.1 µM (active) and 23.3 µM (active) in [1]; 69.1 µM (active) in assay [4]; 26 µM (active) in assay [5]; 26.5 µM (active) and 25.7 µM (active) in assay [6]; 56.1 µM (active) and 16.2 µM (active) in [7]. Further, the compound was classed as inactive in assay [2] and in assay [3].

For the compound `CCN1CCC2(CC1)COc1cc3c(cc12)N(C(=O)c1ccc(-c2ccc(-c4nnc(C)o4)cc2C)cc1)CC3`, the results for the AC50 in assay [8] and in [9] were 72.8 µM (active) and 8.43 µM (active), respectively.

Take `[O-][Cl+2]([O-])O`: the outcome in assay [8] and in assay [9] was inactive.

`ClC(Cl)=C(Cl)C(Cl)=C(Cl)Cl`: the compound was called inactive in assay [10], in assay [11], in assay [12], in [13], in assay [14] and in assay [15]. Besides, the call in [16] was inactive.

Take `Fc1ccc(C2(Cn3cncn3)OC2c2ccccc2Cl)cc1` (centres undefined): the result in assay [8] and in [9] was inactive.

For the compound `CC(C)(c1ccccc1)c1ccc(O)c(C(C)(C)c2ccccc2)c1`, the outcome in assay [8] and in assay [9] was inactive.

For the compound `CC(=O)c1cc(C(C)(C)C)cc2c1CCC2(C)C`, the result in assay [8] and in [9] was inactive.

The term AC50 denotes the midpoint of the concentration-response curve, whichever way the signal moves.
